The text below walks through data of PubChem BioAssay AID504766 (The Scripps Research Institute Molecular Screening Center, 2011).

About 3,400 (1%) of roughly 340,000 compounds were called active. The sample holds actives, similar compounds and a random draw of the others, so the mix is not that of the screen. Values without a mark were called inactive.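 Rule for the calls: active = inhibition above the mean over all tested compounds plus 3 SD (cut at about 4.2% in these data); inactive = the rest.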

The target of this assay is Nuclear receptor subfamily 0 group B member 1 (Homo sapiens) (UniProt P51843). In words: DAX1 (NR0B1) inhibitors, primary screen, cell-based, HEK293, Gal4-DAX1, luciferase luminescence (AID 504766).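 Note: 0% = DAX1-transfected cells with DMSO and 100% = empty-vector control cells with DMSO; inhibition shows as a rise in luminescence from relieved DAX1 repression.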 The settings on record: HEK293 Gal4-DAX1 luciferase reporter, at 6.75 µM, hits give high values.
Chain of Nuclear receptor subfamily 0 group B member 1 (Homo sapiens) (P51843 207-470 limits assumed): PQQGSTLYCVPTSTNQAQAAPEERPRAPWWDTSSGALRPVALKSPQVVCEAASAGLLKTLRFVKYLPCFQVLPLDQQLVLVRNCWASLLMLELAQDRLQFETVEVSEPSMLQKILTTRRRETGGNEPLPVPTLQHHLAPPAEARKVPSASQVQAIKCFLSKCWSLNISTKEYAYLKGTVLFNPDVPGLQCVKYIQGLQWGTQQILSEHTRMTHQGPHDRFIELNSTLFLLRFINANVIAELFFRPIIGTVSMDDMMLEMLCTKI
In general, inhibition refers to the relative decrease from the control value, in per cent. `CC(C)N=C1CCCC1C(=S)SSC(=S)C1CCCC1=NC(C)C` (stereo not given): the inhibition is -3.43%.
The same measure for `CN(C)C(CNC(=O)c1ccc(OCc2cn3ccccc3n2)cc1)c1ccco1` (stereo not given): 0.93%; for `CCn1c(=O)c(=O)n(CC)c2cc(S(=O)(=O)N3CCc4ccccc43)ccc21`: -1.26%; for `CC1CCCC(NC(=O)COC(=O)c2ccccc2C(=O)N(C)C2CCCCC2)C1C` (stereo not given): -0.71%.
Turning to `CCOC(=O)/C(C#N)=C\c1c(C)cc(C)c(COC(C)=O)c1C`, the inhibition is 5.6% (active).
The same measure for `CCOc1cc(/C=N/NC(=O)c2c(C)nc3ccc(Cl)cn23)ccc1O`: 0.71%; for `N#CCCC(C#N)(c1cccnc1)N1CCOCC1` (stereo not given): -0.32%; for `Cc1ccc(NC(=O)N2CCC(O)(c3cccnc3)CC2)cc1`: 4.28% (active).
As for `COc1ccc(Cn2c(=O)cc(C)[nH]c2=S)cc1`, the inhibition was 4.43% (active).
The same measure for `CC1=C(C(=O)Nc2cccc(C(=O)NCC(C)c3ccccc3)c2)SCCO1` (stereo not given): 3.58%.
For `CN(C)/C=C(/C(=O)c1ccccc1)S(=O)(=O)c1ccc(Cl)cc1` the value was -0.08%; for `Cc1c(NC(=O)COC(=O)/C=C/c2cccc(F)c2)c(=O)n(-c2ccccc2)n1C`, -0.66%; for `COC(=O)[C@H]1C[C@H](OC(=O)NCc2ccccc2)[C@@]2(O)CN(S(=O)(=O)c3ccc(C)cc3)CC2[C@H]1C(=O)OC` (stereo not given in full), 0.61%.
For `C[C@@H]1CN([C@@H](C)CO)S(=O)(=O)c2ccc(-c3ccc(C(=O)N(C)C)cc3)cc2O[C@@H]1CN(C)Cc1ccccc1C(=O)O` the value was 3.37%.
Regarding `O=C(NCC(F)(F)F)c1ccc(S(=O)(=O)NCCc2ccc3c(c2)OCCO3)cc1`, the inhibition is 1.37%.
The same measure for `COc1ccc(-c2noc(CCCC(=O)NC3CCCC3)n2)cc1OC`: 0.14%.
Regarding `CC1(C2CC2)NC(=O)N(CC(=O)N2CCN(c3ccccc3F)CC2)C1=O` (stereo not given), the inhibition is -0.4%.
For `S=C1NC(c2ccccc2)=NCN1c1ccc(Br)cc1` the value was -1.46%; for `COc1cccc(OCC(=O)NNC(=O)c2cnccn2)c1`, 5.68% (active); for `CCOC(=O)/C(C#N)=C/c1ccc(N2CCN(Cc3ccccc3)CC2)cc1`, -0.11%.
As for `CC(C)CNS(=O)(=O)c1ccc(C(=O)Nc2ccc3c(c2)OCO3)cc1`, the inhibition was 0.58%.
The same measure for `CCN1C(=O)[C@H]2[C@@H](c3ccccc3)N[C@]3(CCCN(Cc4ccc(C)cc4)C3=O)[C@H]2C1=O`: 0.28%.
The same measure for `COC(=O)c1c(NC(=O)CN(c2ccc(C)c(C)c2)S(C)(=O)=O)sc2c1CCCC2`: 0.52%; for `Cc1nc(-c2ccccc2)sc1C(=O)/C=C/N(C)C`: 3.31%.
For `N#CCCN1CCN(S(=O)(=O)c2ccc(S(=O)(=O)NC3CCCCC3)cc2)CC1`, the inhibition was 4.67% (active).
Regarding `CCCCCCN1C[C@@H](O)[C@H](n2cc(COC(=O)c3ccccc3)nn2)C[C@@H]1c1ccc(Cl)cc1`, the inhibition is 0.09%.
The same measure for `Cc1nc2c(ncn2-c2ccccc2)c(=O)n1NC(=O)CN1CCCC1`: 8.39% (active); for `CCN1CCN(CCNC(=O)c2ccc3c(c2)NC(=O)/C(=C\c2cccc(Cl)c2)S3)CC1`: -0.42%; for `N#CCCN(C(=O)Nc1ccc(Cl)c(Cl)c1)C1CCCCC1`: 1.35%.
For `CCOC(=O)c1c(C)[nH]c(C)c1C(=O)COC(=O)/C=C/c1cccc([N+](=O)[O-])c1` the value was 0.45%.
